The full data set covers some 7,900 targets. This sample favours those with a hit. About 0.6% of all pairs of compound and target were hits.
What was measured:
Test in all cases: log2 fold change, soluble protein after heating vs DMSO (PISA); higher = thermal stabilisation; K562 cells, 10 uM, 30 min; active = over 0.2 and 3.5 SD of the protein, either way, in both replicates (recomputed)
ZEB2 = ZEB2 (UniProt O60315)
Summary of the method: (§1)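 Quantification of soluble protein used TMTpro 16plex LC-MS/MS, with channel sums equalised. Samples were the supernatant after 21,000xg for 90 min of pooled aliquots from K562 cells (2×10^6 cells/mL) treated with 10 μM compound for 30 min, heated for 3 min over 48°C-58°C, and extracted in PBS with 0.5% NP-40 at 4°C. Values, from duplicates, describe thermal stability against control samples on a log2 fold-change scale.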

ZER1 = ZER1 (UniProt Q7Z7L7)
Summary of the method: as §1

ZFAND5 = ZFAND5 (UniProt O76080)
Summary of the method: as §1

ZFAND6 = ZFAND6 (UniProt Q6FIF0)
Summary of the method: as §1

ZFP91 = ZFP91 (UniProt Q96JP5)
Summary of the method: as §1

ZFPL1 = ZFPL1 (UniProt O95159)
Summary of the method: as §1

ZMAT2 = ZMAT2 (UniProt Q96NC0)
Summary of the method: as §1

ZMYM1 = ZMYM1 (UniProt Q5SVZ6)
Summary of the method: as §1

ZMYM3 = ZMYM3 (UniProt Q14202)
Summary of the method: as §1

ZNF143 = ZNF143 (UniProt P52747)
Summary of the method: as §1

ZNF217 = ZNF217 (UniProt O75362)
Summary of the method: as §1

ZNF239 = ZNF239 (UniProt Q16600)
Summary of the method: as §1

ZNF277 = ZNF277 (UniProt Q9NRM2)
Summary of the method: as §1

ZNF511 isoform 1 = ZNF511 isoform 1 (UniProt Q8NB15)
Summary of the method: as §1

ZNF579 = ZNF579 (UniProt Q8NAF0)
Summary of the method: as §1

ZNF609 = ZNF609 (UniProt O15014)
Summary of the method: as §1

ZNF622 = ZNF622 (UniProt Q969S3)
Summary of the method: as §1

ZRANB2 = ZRANB2 (UniProt O95218)
Summary of the method: as §1

ZNF580 = ZNF580 (UniProt Q9UK33)
Summary of the method: as §1

ZNF512 = ZNF512 (UniProt Q96ME7)
Summary of the method: as §1

Measured: log2 fold change

Sequence of ZRANB2 (O95218 whole entry, looked up): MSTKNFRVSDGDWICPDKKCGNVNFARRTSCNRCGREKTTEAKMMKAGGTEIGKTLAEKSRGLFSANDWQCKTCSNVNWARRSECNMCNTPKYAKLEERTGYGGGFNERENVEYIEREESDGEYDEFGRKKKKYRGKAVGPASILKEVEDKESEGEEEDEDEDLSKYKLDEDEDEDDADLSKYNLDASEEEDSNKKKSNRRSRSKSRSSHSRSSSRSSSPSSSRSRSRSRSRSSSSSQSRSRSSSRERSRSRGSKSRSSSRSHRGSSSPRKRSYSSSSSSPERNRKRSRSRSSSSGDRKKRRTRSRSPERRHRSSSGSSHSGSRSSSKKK
Sequence of ZNF217 (O75362 whole entry, looked up): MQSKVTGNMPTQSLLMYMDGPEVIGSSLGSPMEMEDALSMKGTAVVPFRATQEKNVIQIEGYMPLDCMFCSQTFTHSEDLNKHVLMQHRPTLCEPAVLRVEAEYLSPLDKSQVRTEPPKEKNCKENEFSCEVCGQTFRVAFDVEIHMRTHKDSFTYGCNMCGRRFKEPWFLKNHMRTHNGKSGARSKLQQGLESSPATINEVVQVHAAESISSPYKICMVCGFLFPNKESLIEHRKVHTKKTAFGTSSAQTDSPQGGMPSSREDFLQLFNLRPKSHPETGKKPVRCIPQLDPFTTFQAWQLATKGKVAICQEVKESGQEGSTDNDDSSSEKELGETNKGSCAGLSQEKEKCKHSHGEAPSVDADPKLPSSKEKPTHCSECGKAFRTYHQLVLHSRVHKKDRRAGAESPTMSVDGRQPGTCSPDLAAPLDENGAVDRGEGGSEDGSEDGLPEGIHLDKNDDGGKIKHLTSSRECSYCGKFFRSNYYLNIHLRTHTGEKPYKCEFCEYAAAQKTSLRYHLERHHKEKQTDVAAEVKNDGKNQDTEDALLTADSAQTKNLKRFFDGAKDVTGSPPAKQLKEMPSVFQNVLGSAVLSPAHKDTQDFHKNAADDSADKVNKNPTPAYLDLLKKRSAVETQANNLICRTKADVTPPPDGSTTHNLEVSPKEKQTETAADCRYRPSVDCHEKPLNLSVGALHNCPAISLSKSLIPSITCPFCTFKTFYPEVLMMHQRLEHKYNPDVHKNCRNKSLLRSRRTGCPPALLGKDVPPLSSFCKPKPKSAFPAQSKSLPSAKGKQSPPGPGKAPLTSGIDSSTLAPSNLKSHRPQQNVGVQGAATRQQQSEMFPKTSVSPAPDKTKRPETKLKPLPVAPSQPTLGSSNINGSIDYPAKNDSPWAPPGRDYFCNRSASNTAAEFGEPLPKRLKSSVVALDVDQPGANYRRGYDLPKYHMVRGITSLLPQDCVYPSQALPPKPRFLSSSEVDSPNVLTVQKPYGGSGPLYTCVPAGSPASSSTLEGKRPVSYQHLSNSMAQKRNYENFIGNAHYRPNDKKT
Sequence of ZNF277 (Q9NRM2 whole entry, looked up): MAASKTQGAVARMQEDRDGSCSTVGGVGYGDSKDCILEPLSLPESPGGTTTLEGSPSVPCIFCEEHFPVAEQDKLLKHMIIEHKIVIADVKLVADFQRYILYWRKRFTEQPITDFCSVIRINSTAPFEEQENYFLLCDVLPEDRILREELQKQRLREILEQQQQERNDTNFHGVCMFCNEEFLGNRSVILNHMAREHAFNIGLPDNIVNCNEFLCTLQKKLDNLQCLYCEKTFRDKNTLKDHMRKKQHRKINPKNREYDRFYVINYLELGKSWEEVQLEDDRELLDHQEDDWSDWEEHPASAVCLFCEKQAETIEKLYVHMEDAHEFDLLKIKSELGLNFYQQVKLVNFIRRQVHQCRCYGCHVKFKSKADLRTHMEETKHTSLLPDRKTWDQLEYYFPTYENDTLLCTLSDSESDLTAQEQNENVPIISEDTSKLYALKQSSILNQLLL
Sequence of ZFAND5 (O76080 whole entry, looked up): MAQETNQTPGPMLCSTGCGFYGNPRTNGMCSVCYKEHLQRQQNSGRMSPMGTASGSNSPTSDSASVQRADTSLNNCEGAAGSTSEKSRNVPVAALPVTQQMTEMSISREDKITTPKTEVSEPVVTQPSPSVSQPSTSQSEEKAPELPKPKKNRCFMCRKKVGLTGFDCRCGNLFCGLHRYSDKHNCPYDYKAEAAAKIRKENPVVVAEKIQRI
Sequence of ZNF580 (Q9UK33 whole entry, looked up): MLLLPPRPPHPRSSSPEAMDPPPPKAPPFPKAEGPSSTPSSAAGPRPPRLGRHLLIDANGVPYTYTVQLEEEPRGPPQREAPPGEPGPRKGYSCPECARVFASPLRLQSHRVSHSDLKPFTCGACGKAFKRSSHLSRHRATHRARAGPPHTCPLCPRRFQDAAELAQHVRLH
Sequence of ZNF609 (O15014 whole entry, looked up): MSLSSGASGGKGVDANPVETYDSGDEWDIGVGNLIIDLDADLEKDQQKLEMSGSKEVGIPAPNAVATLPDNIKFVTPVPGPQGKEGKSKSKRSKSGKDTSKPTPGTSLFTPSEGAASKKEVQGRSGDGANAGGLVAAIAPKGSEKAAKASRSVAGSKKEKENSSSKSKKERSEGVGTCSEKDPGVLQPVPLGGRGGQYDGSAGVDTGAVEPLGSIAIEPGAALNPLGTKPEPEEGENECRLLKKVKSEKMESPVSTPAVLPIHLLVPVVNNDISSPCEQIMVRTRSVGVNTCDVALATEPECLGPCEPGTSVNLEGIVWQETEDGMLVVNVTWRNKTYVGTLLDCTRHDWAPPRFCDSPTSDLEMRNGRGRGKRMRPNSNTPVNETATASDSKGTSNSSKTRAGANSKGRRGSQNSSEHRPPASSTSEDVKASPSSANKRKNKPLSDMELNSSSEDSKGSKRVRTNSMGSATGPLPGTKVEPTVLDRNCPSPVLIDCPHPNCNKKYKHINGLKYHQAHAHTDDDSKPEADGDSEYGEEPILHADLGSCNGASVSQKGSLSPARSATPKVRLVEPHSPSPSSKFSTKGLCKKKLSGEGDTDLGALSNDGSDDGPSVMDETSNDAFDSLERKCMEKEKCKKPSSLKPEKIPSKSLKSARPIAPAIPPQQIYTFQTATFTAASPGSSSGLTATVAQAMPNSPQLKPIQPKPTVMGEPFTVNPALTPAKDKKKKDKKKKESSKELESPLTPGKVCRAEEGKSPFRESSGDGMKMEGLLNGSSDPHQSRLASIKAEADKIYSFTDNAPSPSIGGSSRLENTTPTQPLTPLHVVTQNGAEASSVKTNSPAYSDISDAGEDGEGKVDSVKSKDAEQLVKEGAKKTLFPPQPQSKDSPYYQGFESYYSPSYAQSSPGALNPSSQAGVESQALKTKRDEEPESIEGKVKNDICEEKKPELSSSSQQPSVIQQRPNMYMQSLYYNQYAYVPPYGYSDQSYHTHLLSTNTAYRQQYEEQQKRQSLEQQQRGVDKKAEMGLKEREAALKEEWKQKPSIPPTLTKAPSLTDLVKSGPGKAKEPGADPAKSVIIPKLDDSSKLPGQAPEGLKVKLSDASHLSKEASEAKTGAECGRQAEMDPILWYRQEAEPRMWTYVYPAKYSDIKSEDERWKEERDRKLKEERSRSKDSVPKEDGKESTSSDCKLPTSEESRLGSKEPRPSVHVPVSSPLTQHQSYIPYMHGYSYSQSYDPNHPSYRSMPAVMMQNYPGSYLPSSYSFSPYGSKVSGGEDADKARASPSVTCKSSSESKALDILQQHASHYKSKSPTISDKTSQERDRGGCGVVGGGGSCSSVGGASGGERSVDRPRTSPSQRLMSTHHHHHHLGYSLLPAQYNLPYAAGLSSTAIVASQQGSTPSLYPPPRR
Sequence of ZNF622 (Q969S3 whole entry, looked up): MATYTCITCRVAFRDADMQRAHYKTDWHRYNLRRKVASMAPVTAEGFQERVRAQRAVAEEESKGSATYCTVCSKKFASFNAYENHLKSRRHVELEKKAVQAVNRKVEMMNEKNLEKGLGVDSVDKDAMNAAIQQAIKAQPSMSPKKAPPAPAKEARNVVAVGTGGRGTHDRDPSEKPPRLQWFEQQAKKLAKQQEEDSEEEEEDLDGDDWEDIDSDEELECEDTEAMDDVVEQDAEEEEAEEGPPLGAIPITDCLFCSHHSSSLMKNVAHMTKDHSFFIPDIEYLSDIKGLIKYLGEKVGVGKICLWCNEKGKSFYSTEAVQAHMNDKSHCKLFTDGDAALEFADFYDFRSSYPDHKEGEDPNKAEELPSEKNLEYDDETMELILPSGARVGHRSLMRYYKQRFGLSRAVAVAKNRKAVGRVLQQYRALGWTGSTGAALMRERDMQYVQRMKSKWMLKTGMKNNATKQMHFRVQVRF
Sequence of ZNF239 (Q16600 whole entry, looked up): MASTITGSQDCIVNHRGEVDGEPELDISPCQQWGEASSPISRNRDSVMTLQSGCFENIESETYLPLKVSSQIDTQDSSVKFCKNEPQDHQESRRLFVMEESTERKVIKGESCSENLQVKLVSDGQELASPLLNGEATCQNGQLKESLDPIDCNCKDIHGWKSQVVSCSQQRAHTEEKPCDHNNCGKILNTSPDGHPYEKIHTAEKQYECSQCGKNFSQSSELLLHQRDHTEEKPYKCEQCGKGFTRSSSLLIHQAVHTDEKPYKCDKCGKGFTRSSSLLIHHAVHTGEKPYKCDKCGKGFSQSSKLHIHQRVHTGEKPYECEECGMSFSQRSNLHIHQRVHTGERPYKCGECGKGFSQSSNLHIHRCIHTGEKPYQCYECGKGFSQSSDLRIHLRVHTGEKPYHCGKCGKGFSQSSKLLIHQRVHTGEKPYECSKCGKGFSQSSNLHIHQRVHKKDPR
Sequence of ZFAND6 (Q6FIF0 whole entry, looked up): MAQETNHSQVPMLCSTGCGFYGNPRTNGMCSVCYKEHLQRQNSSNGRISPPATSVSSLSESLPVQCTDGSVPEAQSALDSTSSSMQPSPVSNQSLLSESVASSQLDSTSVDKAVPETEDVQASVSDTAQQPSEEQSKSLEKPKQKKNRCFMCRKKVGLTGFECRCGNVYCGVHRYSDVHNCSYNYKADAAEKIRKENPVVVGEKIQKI
Sequence of ZMAT2 (Q96NC0 whole entry, looked up): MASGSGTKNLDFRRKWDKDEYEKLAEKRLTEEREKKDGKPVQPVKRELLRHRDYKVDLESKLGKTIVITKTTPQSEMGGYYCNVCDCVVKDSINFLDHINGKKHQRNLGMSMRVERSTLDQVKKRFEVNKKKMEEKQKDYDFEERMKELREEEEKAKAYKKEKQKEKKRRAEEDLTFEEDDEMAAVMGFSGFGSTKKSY

CN(CCOc1ccc(C[C@@H]2SC(=O)NC2=O)cc1)c1ccccn1 (racemic) [rosiglitazone]
inactive: ZEB2 0.078 | ZER1 0.103 | ZFAND5 -0.001 | ZFAND6 -0.015 | ZFP91 -0.101 | ZFPL1 -0.03 | ZMAT2 -0.019 | ZMYM1 0.029 | ZMYM3 0.001 | ZNF143 -0.037 | ZNF217 0.047 | ZNF239 0.17 | ZNF277 0.011 | ZNF511 isoform 1 0.085 | ZNF579 -0.021 | ZNF609 0.027 | ZNF622 0.027 | ZRANB2 -0.055

CC(C)(C)Cn1c(N)nc2ccc(-c3[nH]c(C(C)(C)C)nc3-c3ccc(F)cc3)nc21 [ralimetinib]
inactive: ZEB2 -0.075 | ZER1 0.089 | ZFAND5 0.024 | ZFAND6 -0.048 | ZFP91 -0.033 | ZFPL1 0.152 | ZMAT2 -0.024 | ZMYM1 0.078 | ZMYM3 -0.07 | ZNF143 0.112 | ZNF217 -0.012 | ZNF239 -0.07 | ZNF277 0.116 | ZNF511 isoform 1 0.074 | ZNF579 0.032 | ZNF609 -0.053 | ZNF622 -0.019 | ZRANB2 -0.014

CCCS(=O)(=O)Nc1ccc(F)c(C(=O)c2c[nH]c3ncc(-c4ccc(Cl)cc4)cc23)c1F [vemurafenib]
inactive: ZEB2 0.256 | ZER1 -0.033 | ZFAND5 -0.106 | ZFAND6 -0.024 | ZFP91 -0.071 | ZFPL1 0.021 | ZMAT2 -0.021 | ZMYM1 -0.095 | ZMYM3 -0.109 | ZNF143 0.029 | ZNF217 0.044 | ZNF239 0.004 | ZNF277 0.063 | ZNF511 isoform 1 -0.087 | ZNF579 -0.157 | ZNF580 0.042 | ZNF609 0.025 | ZNF622 0.012 | ZRANB2 -0.014

COC(=O)[C@H](CCSC)NC(=O)c1ccc(NC[C@@H](N)CS)cc1-c1ccccc1
inactive: ZEB2 -0.382 | ZER1 0.035 | ZFAND5 0.1 | ZFAND6 0.061 | ZFP91 0.064 | ZFPL1 -0.007 | ZMAT2 0.019 | ZMYM1 0.026 | ZMYM3 0.035 | ZNF143 0.013 | ZNF217 -0.067 | ZNF239 0.002 | ZNF277 -0.047 | ZNF511 isoform 1 -0.201 | ZNF579 -0.012 | ZNF580 -0.082 | ZNF609 0.019 | ZNF622 0.005 | ZRANB2 0.05

C[C@@H](Oc1cc(-c2cnn(C3CCNCC3)c2)cnc1N)c1c(Cl)ccc(F)c1Cl [crizotinib]
inactive: ZEB2 -0.141 | ZER1 0.084 | ZFAND5 -0.085 | ZFAND6 -0.041 | ZFP91 0 | ZFPL1 0.107 | ZMAT2 0.098 | ZMYM1 -0.017 | ZMYM3 0.04 | ZNF143 -0.06 | ZNF217 -0.121 | ZNF239 -0.124 | ZNF277 -0.181 | ZNF579 0.112 | ZNF580 0.164 | ZNF609 -0.113 | ZNF622 -0.029 | ZRANB2 0.014

COc1ccc(Cn2ccc3ccc(C(=O)NO)cc32)cc1
active: ZMAT2 0.378
inactive: ZEB2 -0.078 | ZER1 -0.236 | ZFAND5 -0.032 | ZFAND6 0.066 | ZFP91 -0.076 | ZFPL1 0.074 | ZMYM1 -0.056 | ZMYM3 0 | ZNF143 -0.035 | ZNF217 -0.024 | ZNF239 -0.178 | ZNF277 -0.073 | ZNF579 0.056 | ZNF580 -0.134 | ZNF609 -0.034 | ZNF622 -0.033 | ZRANB2 -0.022

CC(C)c1cnn2c(NCc3ccccc3)cc(NCCCCCCN)nc12
inactive: ZEB2 -0.187 | ZER1 -0.072 | ZFAND5 0.072 | ZFAND6 0.075 | ZFP91 0.007 | ZFPL1 0.146 | ZMAT2 0.138 | ZMYM1 0.09 | ZMYM3 0.04 | ZNF143 -0.158 | ZNF217 -0.034 | ZNF239 0.149 | ZNF277 -0.3 | ZNF512 0.321 | ZNF579 0.054 | ZNF609 -0.042 | ZNF622 -0.011 | ZRANB2 0.014

Cn1cc(-c2ccc3nnc(C(F)(F)c4ccc5ncccc5c4)n3n2)cn1
inactive: ZEB2 -0.135 | ZER1 -0.024 | ZFAND5 -0.036 | ZFAND6 -0.009 | ZFP91 -0.073 | ZFPL1 -0.03 | ZMAT2 -0.051 | ZMYM1 0.05 | ZNF143 0.041 | ZNF217 -0.01 | ZNF239 -0.102 | ZNF277 -0.064 | ZNF511 isoform 1 -0.132 | ZNF579 0.002 | ZNF609 -0.286 | ZNF622 0.024 | ZRANB2 0.036
active: ZMYM3 -0.246

Cc1ccc(C(=O)N(CCCN)[C@@H](c2nc3cc(Cl)ccc3c(=O)n2Cc2ccccc2)C(C)C)cc1 [ispinesib]
inactive: ZEB2 0.05 | ZER1 0.153 | ZFAND5 -0.07 | ZFAND6 -0.082 | ZFP91 -0.227 | ZFPL1 0.236 | ZMAT2 0.042 | ZMYM1 -0.122 | ZMYM3 -0.013 | ZNF143 -0.038 | ZNF217 -0.064 | ZNF239 -0.074 | ZNF277 -0.27 | ZNF511 isoform 1 0.296 | ZNF579 0.029 | ZNF609 0.014 | ZNF622 0.062 | ZRANB2 0.005

Oc1cc(-c2nc(-c3ccccc3)[nH]c2-c2ccncc2)ccc1Cl
inactive: ZEB2 -0.053 | ZER1 0.012 | ZFAND5 -0.024 | ZFAND6 -0.006 | ZFP91 -0.06 | ZFPL1 -0.119 | ZMAT2 -0.042 | ZMYM1 -0.101 | ZMYM3 -0.033 | ZNF143 0.093 | ZNF217 -0.014 | ZNF239 0.044 | ZNF277 -0.004 | ZNF511 isoform 1 0.018 | ZNF579 -0.025 | ZNF609 0.01 | ZNF622 0.016 | ZRANB2 -0.073

C[C@H](Nc1ncnc2nc[nH]c12)c1cc2cccc(Cl)c2c(=O)n1-c1ccccc1 [duvelisib]
inactive: ZEB2 0.05 | ZER1 -0.154 | ZFAND5 -0.063 | ZFAND6 0.032 | ZFP91 -0.038 | ZFPL1 0.046 | ZMAT2 0.014 | ZMYM1 -0.096 | ZMYM3 0.021 | ZNF143 -0.146 | ZNF217 0.108 | ZNF239 0.038 | ZNF277 -0.107 | ZNF579 -0.031 | ZNF580 -0.078 | ZNF609 0.073 | ZNF622 0.065 | ZRANB2 -0.02

C=CC(=O)N1CCC[C@@H](n2nc(-c3ccc(Oc4ccccc4)cc3)c3c(N)ncnc32)C1 [ibrutinib]
inactive: ZEB2 0.029 | ZER1 0.001 | ZFAND5 0.03 | ZFAND6 0.006 | ZFP91 0 | ZFPL1 0.087 | ZMAT2 0.025 | ZMYM1 0.066 | ZMYM3 0.03 | ZNF143 0.01 | ZNF217 -0.028 | ZNF239 0.165 | ZNF277 -0.028 | ZNF511 isoform 1 0.047 | ZNF579 -0.024 | ZNF609 -0.024 | ZNF622 -0.003 | ZRANB2 0.013

CN1CCN(CCOc2cc(OC3CCOCC3)c3c(Nc4c(Cl)ccc5c4OCO5)ncnc3c2)CC1 [saracatinib]
inactive: ZEB2 0.008 | ZER1 0.013 | ZFAND5 0.08 | ZFAND6 -0.035 | ZFP91 0.036 | ZFPL1 0.016 | ZMAT2 0.026 | ZMYM1 -0.024 | ZMYM3 0.098 | ZNF143 0.094 | ZNF217 -0.083 | ZNF239 0.052 | ZNF277 -0.276 | ZNF579 -0.025 | ZNF580 0.108 | ZNF609 0.047 | ZNF622 -0.005 | ZRANB2 0.044

CCN(CC)Cc1ccc2cc(COC(=O)Nc3ccc(C(=O)NO)cc3)ccc2c1 [givinostat]
inactive: ZEB2 0.193 | ZER1 0.117 | ZFAND5 -0.016 | ZFAND6 0.017 | ZFP91 0.009 | ZFPL1 -0.09 | ZMAT2 -0.008 | ZMYM1 0.12 | ZMYM3 0.002 | ZNF143 -0.022 | ZNF217 0.037 | ZNF239 -0.226 | ZNF277 0.199 | ZNF512 0.112 | ZNF579 0.042 | ZNF609 0.063 | ZNF622 -0.004 | ZRANB2 -0.029

C#Cc1cccc(Nc2ncnc3cc(OCCOC)c(OCCOC)cc23)c1 [erlotinib]
inactive: ZEB2 0.101 | ZER1 0.086 | ZFAND5 -0.028 | ZFAND6 0.024 | ZFP91 -0.004 | ZFPL1 -0.022 | ZMAT2 -0.017 | ZMYM1 0.14 | ZMYM3 0.042 | ZNF143 0.021 | ZNF217 0.001 | ZNF239 -0.098 | ZNF277 0.097 | ZNF512 -0.048 | ZNF579 -0.056 | ZNF609 0.03 | ZNF622 0.056 | ZRANB2 0.005

CNC(=O)c1ccccc1Nc1nc(Nc2ccc(N3CCOCC3)cc2OC)ncc1Cl
inactive: ZEB2 -0.07 | ZER1 -0.164 | ZFAND5 -0.141 | ZFAND6 -0.015 | ZFP91 -0.016 | ZFPL1 0.061 | ZMAT2 -0.018 | ZMYM1 -0.082 | ZMYM3 0 | ZNF143 -0.084 | ZNF217 -0.029 | ZNF239 -0.055 | ZNF277 0.009 | ZNF512 0.151 | ZNF579 -0.019 | ZNF609 -0.057 | ZNF622 0.045 | ZRANB2 0.002

Reference: the supplement of paper PMC10849652
